Consider 3 sequences from PMC11006913.

Common to all, as to test: PBM; 200 nM protein, PBS
What all share (details): dsDNA, one strand shown

The target in assay [1] is HOXB4 (Homo sapiens, UniProt P17483 148-234).
For assay [2], the target named is HOXA4 (Homo sapiens, UniProt Q00056 201-287, W262R).
Assay [3] deals with ALX4 (Homo sapiens, UniProt Q9H161 200-286).
For assay [4], the target named is PRRX1 (Homo sapiens, UniProt P54821 80-166, F113S).
Assay [5] addresses ALX4 (Homo sapiens, UniProt Q9H161 200-286, Q225E).
Assay [6] addresses HOXA4 (Homo sapiens, UniProt Q00056 201-287, R217L).
Assay [7] addresses HOXB4 (Homo sapiens, UniProt P17483 148-234, V174I).
In assay [8] the target is ALX3 (Homo sapiens, UniProt O95076 139-225, N203Q).
ALX3 (Homo sapiens, UniProt O95076 139-225, N203Q), sequence (O95076 139-225 N203Q): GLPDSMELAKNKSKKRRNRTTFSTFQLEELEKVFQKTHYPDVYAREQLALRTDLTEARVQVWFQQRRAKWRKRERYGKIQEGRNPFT
Assay [9] has as its target HOXA4 (Homo sapiens, UniProt Q00056 201-287).
Assay [10] concerns the target ALX3 (Homo sapiens, UniProt O95076 139-225).
Assay [11] deals with ALX3 (Homo sapiens, UniProt O95076 139-225, L168Q).
ALX3 (Homo sapiens, UniProt O95076 139-225, L168Q), sequence (O95076 139-225 L168Q): as the sequence (O95076 139-225 N203Q) above, with L30Q, Q65N counted along it
Assay [12] deals with ALX3 (Homo sapiens, UniProt O95076 139-225, L168V).
ALX3 (Homo sapiens, UniProt O95076 139-225, L168V), sequence (O95076 139-225 L168V): as the sequence (O95076 139-225 N203Q) above, with L30V, Q65N counted along it
The target of assay [13] is HOXA4 (Homo sapiens, UniProt Q00056 201-287, W262F).
HOXA4 (Homo sapiens, UniProt Q00056 201-287, W262F), sequence (Q00056 201-287 W262F): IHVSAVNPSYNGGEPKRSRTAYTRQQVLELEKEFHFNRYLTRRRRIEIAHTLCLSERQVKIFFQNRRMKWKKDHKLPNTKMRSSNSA
The target of assay [14] is ALX3 (Homo sapiens, UniProt O95076 139-225, N203S).
ALX3 (Homo sapiens, UniProt O95076 139-225, N203S), sequence (O95076 139-225 N203S): as the sequence (O95076 139-225 N203Q) above, with Q65S counted along it
Assay [15] concerns the target PRRX1 (Homo sapiens, UniProt P54821 80-166).
In assay [16] the target is HOXA2 (Homo sapiens, UniProt O43364 129-215, R185T).
HOXA2 (Homo sapiens, UniProt O43364 129-215, R185T), sequence (O43364 129-215 R185T): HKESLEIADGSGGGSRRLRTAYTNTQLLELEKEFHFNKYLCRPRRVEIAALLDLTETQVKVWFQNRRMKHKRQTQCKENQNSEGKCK
The target of assay [17] is ALX1 (Homo sapiens, UniProt Q15699 118-204, L144V).
ALX1 (Homo sapiens, UniProt Q15699 118-204, L144V), sequence (Q15699 118-204 L144V): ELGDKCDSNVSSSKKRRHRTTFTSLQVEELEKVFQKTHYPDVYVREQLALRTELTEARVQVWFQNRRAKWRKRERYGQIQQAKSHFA
In assay [18] the target is HOXA2 (Homo sapiens, UniProt O43364 129-215, R185K).
HOXA2 (Homo sapiens, UniProt O43364 129-215, R185K), sequence (O43364 129-215 R185K): as the sequence (O43364 129-215 R185T) above, with T57K counted along it
Assay [19] has as its target ALX1 (Homo sapiens, UniProt Q15699 118-204, L144R).
Assay [20] deals with VAX1 (Homo sapiens, UniProt Q5SQQ9 86-172).
VAX1 (Homo sapiens, UniProt Q5SQQ9 86-172), sequence (Q5SQQ9 86-172): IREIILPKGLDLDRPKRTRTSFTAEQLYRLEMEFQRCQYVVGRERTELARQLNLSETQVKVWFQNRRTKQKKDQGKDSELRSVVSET
In assay [21] the target is VAX1 (Homo sapiens, UniProt Q5SQQ9 86-172, T142I).
VAX1 (Homo sapiens, UniProt Q5SQQ9 86-172, T142I), sequence (Q5SQQ9 86-172 T142I): as the sequence (Q5SQQ9 86-172) above, with T57I counted along it
Assay [22] deals with HOXA2 (Homo sapiens, UniProt O43364 129-215, Y150S).
HOXA2 (Homo sapiens, UniProt O43364 129-215, Y150S), sequence (O43364 129-215 Y150S): as the sequence (O43364 129-215 R185T) above, with Y22S, T57R counted along it
The target in assay [23] is ALX1 (Homo sapiens, UniProt Q15699 118-204).
ALX1 (Homo sapiens, UniProt Q15699 118-204), sequence (Q15699 118-204): as the sequence (Q15699 118-204 L144V) above, with V27L counted along it
Assay [24] concerns the target HOXA2 (Homo sapiens, UniProt O43364 129-215).
The target in assay [25] is VAX1 (Homo sapiens, UniProt Q5SQQ9 86-172, K157R).
VAX1 (Homo sapiens, UniProt Q5SQQ9 86-172, K157R), sequence (Q5SQQ9 86-172 K157R): as the sequence (Q5SQQ9 86-172) above, with K72R counted along it
The next assay deals with T1, NKX2-6 (Homo sapiens, UniProt A6NCS4 118-204, R150C).
T1 sequence: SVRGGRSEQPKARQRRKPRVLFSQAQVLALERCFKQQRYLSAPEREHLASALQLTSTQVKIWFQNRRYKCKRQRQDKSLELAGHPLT

HOXA4 (Homo sapiens, UniProt Q00056 201-287, W262R), sequence (Q00056 201-287 W262R): as the sequence (Q00056 201-287 W262F) above, with F62R counted along it
HOXB4 (Homo sapiens, UniProt P17483 148-234), sequence (P17483 148-234): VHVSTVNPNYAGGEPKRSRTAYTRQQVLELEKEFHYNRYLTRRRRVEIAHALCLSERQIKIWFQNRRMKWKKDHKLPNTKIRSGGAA
HOXA4 (Homo sapiens, UniProt Q00056 201-287, R217L), sequence (Q00056 201-287 R217L): as the sequence (Q00056 201-287 W262F) above, with R17L, F62W counted along it
HOXB4 (Homo sapiens, UniProt P17483 148-234, V174I), sequence (P17483 148-234 V174I): as the sequence (P17483 148-234) above, with V27I counted along it
HOXA4 (Homo sapiens, UniProt Q00056 201-287), sequence (Q00056 201-287): as the sequence (Q00056 201-287 W262F) above, with F62W counted along it
HOXA2 (Homo sapiens, UniProt O43364 129-215), sequence (O43364 129-215): as the sequence (O43364 129-215 R185T) above, with T57R counted along it
ALX3 (Homo sapiens, UniProt O95076 139-225), sequence (O95076 139-225): as the sequence (O95076 139-225 N203Q) above, with Q65N counted along it
ALX4 (Homo sapiens, UniProt Q9H161 200-286, Q225E), sequence (Q9H161 200-286 Q225E): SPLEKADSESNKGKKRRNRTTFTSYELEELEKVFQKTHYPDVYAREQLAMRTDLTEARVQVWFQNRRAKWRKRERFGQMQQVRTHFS
PRRX1 (Homo sapiens, UniProt P54821 80-166), sequence (P54821 80-166): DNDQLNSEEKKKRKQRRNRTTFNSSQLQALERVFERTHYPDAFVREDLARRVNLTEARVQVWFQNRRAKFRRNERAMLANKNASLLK
ALX4 (Homo sapiens, UniProt Q9H161 200-286), sequence (Q9H161 200-286): as the sequence (Q9H161 200-286 Q225E) above, with E26Q counted along it
PRRX1 (Homo sapiens, UniProt P54821 80-166, F113S), sequence (P54821 80-166 F113S): as the sequence (P54821 80-166) above, with F34S counted along it
ALX1 (Homo sapiens, UniProt Q15699 118-204, L144R), sequence (Q15699 118-204 L144R): as the sequence (Q15699 118-204 L144V) above, with V27R counted along it

Turning to CCCTTGCG, the binding signal is 7.39 upbm affinity estimate (log intensity, higher = more binding, comparable within an allelic series) with HOXB4 [1]; 9.76 upbm affinity estimate (log intensity, higher = more binding, comparable within an allelic series) with HOXA4 [2]; 7.92 upbm affinity estimate (log intensity, higher = more binding, comparable within an allelic series) in the assay with ALX4 [3]; 9.08 upbm affinity estimate (log intensity, higher = more binding, comparable within an allelic series) in the assay with PRRX1 [4]; 7.92 upbm affinity estimate (log intensity, higher = more binding, comparable within an allelic series) in the assay with ALX4 [5]; 9.77 upbm affinity estimate (log intensity, higher = more binding, comparable within an allelic series) in the assay with HOXA4 [6]. Further, the binding signal with HOXB4 [7] is 7.32 upbm affinity estimate (log intensity, higher = more binding, comparable within an allelic series); with ALX3 [8] it was 7.69 upbm affinity estimate (log intensity, higher = more binding, comparable within an allelic series); in the assay with HOXA4 [9], 9.61 upbm affinity estimate (log intensity, higher = more binding, comparable within an allelic series); with ALX3 [10] it was 7.65 upbm affinity estimate (log intensity, higher = more binding, comparable within an allelic series); in the assay with ALX3 [11], 7.59 upbm affinity estimate (log intensity, higher = more binding, comparable within an allelic series); with ALX3 [12], 7.6 upbm affinity estimate (log intensity, higher = more binding, comparable within an allelic series). In addition, the binding signal in the assay with HOXA4 [13] was 9.81 upbm affinity estimate (log intensity, higher = more binding, comparable within an allelic series); with ALX3 [14] it was 7.67 upbm affinity estimate (log intensity, higher = more binding, comparable within an allelic series); in the assay with PRRX1 [15], 9.11 upbm affinity estimate (log intensity, higher = more binding, comparable within an allelic series).
For the sequence TTAATGAA, the binding signal is 13 upbm affinity estimate (log intensity, higher = more binding, comparable within an allelic series) with HOXB4 [1]; 10.7 upbm affinity estimate (log intensity, higher = more binding, comparable within an allelic series) in the assay with HOXA4 [2]; 12 upbm affinity estimate (log intensity, higher = more binding, comparable within an allelic series) with HOXA2 [16]; 12.2 upbm affinity estimate (log intensity, higher = more binding, comparable within an allelic series) with HOXA4 [6]; 13.7 upbm affinity estimate (log intensity, higher = more binding, comparable within an allelic series) in the assay with HOXB4 [7]; 11 upbm affinity estimate (log intensity, higher = more binding, comparable within an allelic series) with ALX1 [17]. For the same sequence, the binding signal with HOXA2 [18] was 12.9 upbm affinity estimate (log intensity, higher = more binding, comparable within an allelic series); with ALX1 [19], 10.7 upbm affinity estimate (log intensity, higher = more binding, comparable within an allelic series); in the assay with HOXA4 [9] it was 13.8 upbm affinity estimate (log intensity, higher = more binding, comparable within an allelic series); with VAX1 [20], 12.7 upbm affinity estimate (log intensity, higher = more binding, comparable within an allelic series); with VAX1 [21], 12.4 upbm affinity estimate (log intensity, higher = more binding, comparable within an allelic series); in the assay with HOXA2 [22], 10.8 upbm affinity estimate (log intensity, higher = more binding, comparable within an allelic series). For the same sequence, the binding signal in the assay with ALX1 [23] was 11.5 upbm affinity estimate (log intensity, higher = more binding, comparable within an allelic series); with HOXA4 [13], 11.8 upbm affinity estimate (log intensity, higher = more binding, comparable within an allelic series); with HOXA2 [24] it was 12.1 upbm affinity estimate (log intensity, higher = more binding, comparable within an allelic series); with VAX1 [25], 12.4 upbm affinity estimate (log intensity, higher = more binding, comparable within an allelic series).
Regarding ACCGCCGG, the binding signal is 7.71 upbm affinity estimate (log intensity, higher = more binding, comparable within an allelic series) in the assay with HOXB4 [1]; 9.74 upbm affinity estimate (log intensity, higher = more binding, comparable within an allelic series) with HOXA4 [2]; 7.21 upbm affinity estimate (log intensity, higher = more binding, comparable within an allelic series) in the assay with HOXA2 [16]; 9.58 upbm affinity estimate (log intensity, higher = more binding, comparable within an allelic series) with HOXA4 [6]; 7.62 upbm affinity estimate (log intensity, higher = more binding, comparable within an allelic series) in the assay with HOXB4 [7]; 9.49 upbm affinity estimate (log intensity, higher = more binding, comparable within an allelic series) with NKX2-6. Further, the binding signal with ALX3 [8] was 7.72 upbm affinity estimate (log intensity, higher = more binding, comparable within an allelic series); with HOXA2 [18], 10.2 upbm affinity estimate (log intensity, higher = more binding, comparable within an allelic series); with HOXA4 [9], 9.85 upbm affinity estimate (log intensity, higher = more binding, comparable within an allelic series); in the assay with ALX3 [10] it was 7.95 upbm affinity estimate (log intensity, higher = more binding, comparable within an allelic series); with VAX1 [20], 7.52 upbm affinity estimate (log intensity, higher = more binding, comparable within an allelic series); with ALX3 [11], 7.7 upbm affinity estimate (log intensity, higher = more binding, comparable within an allelic series). Further, the binding signal is 7.65 upbm affinity estimate (log intensity, higher = more binding, comparable within an allelic series) with ALX3 [12]; 7.48 upbm affinity estimate (log intensity, higher = more binding, comparable within an allelic series) with VAX1 [21]; 10.4 upbm affinity estimate (log intensity, higher = more binding, comparable within an allelic series) with HOXA2 [22]; 9.75 upbm affinity estimate (log intensity, higher = more binding, comparable within an allelic series) in the assay with HOXA4 [13]; 7.69 upbm affinity estimate (log intensity, higher = more binding, comparable within an allelic series) with ALX3 [14]; 7.23 upbm affinity estimate (log intensity, higher = more binding, comparable within an allelic series) in the assay with HOXA2 [24]. For the same sequence, in the assay with VAX1 [25], the binding signal is 7.38 upbm affinity estimate (log intensity, higher = more binding, comparable within an allelic series).
